An excerpt weighted towards active compounds, which were near 6.8% of everything screened.
NADH coupling: inhibition of NAD/NADH coupling enzymes, library profiling; 0.02% of 65,000 active; AID 774; IC50, µM (series often up to 10 µM), for the others: at the top dose inhibition; coupled PK/LDH NADH assays, four targets;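 active = single-dose screening hits from any of four coupled enzyme assays that gave an IC50 when retested across doses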;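 note: the DPM-DC format reads NADH fluorescence rather than 340 nm absorbance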
Spn DPM-DC inh: inhibitors of Streptococcus pneumoniae diphosphomevalonate decarboxylase; purified DPM-DC, PK/LDH coupled NADH fluorescence; calls only at 10 µM; 0.49% of 65,000 active;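 active = the 320 compounds with the highest percent inhibition in the single-dose primary screen, excluding strongly autofluorescent ones, cut at about 32% in these data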;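 note: kinetic rate of NADH fluorescence loss reporting ADP formed by the decarboxylase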
Spn MK inh: S. pneumoniae mevalonate kinase inhibition. purified MK, PK/LDH-coupled NADH absorbance 340 nm. inhibition, % at 10 µM. 0.48% of 65,000 active. AID 555;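 active = ranked among the strongest by inhibition in the single 10 µM screen, a fixed top-ranked set picked for dose follow-up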
PMK inhibit: inhibitors of Streptococcus pneumoniae phosphomevalonate kinase. purified PMK, PK/LDH-coupled NADH absorbance 340 nm. inhibition, % at 10 µM. 0.49% of 65,000 active;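 active = top-ranked compounds by inhibition in the single 10 µM screen, taking a fixed number of the strongest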;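 note: 0% = full reaction with DMSO carrier and 100% = background rate without enzyme reaction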
Autofluor 339: intrinsic fluorescence of library compounds, ex339/em460 – biochemical, MLSMR library, data from DPM-DC assay, artefact control, profiling panel; 5.5% of 65,000 active; AID 709; fluorescence fold increase at 10 µM; compound autofluorescence, ex339/em460 nm, NADH buffer; hits give high values; 1 = no-compound wells, NADH background;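 active = at 10 µM, mean starting fluorescence two-fold or more over control wells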;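 note: signal is the first read of a kinetic run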
Abs 340nm: compounds absorbing at 340 nm; compound absorbance at 340 nm, fold over control; fold change at 10 µM; 65,000 tested, under 10 active;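 active = at 10 µM dose, initial 340 nm absorbance at least 2 fold that of control wells; inactive = change under 2 fold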;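 note: initial absorbance extrapolated from kinetic A340 decline of NADH oxidation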
* = called active by the depositor; i = inactive; x = no result shown; + = active, no number.

SMILES | NADH coupling | Spn DPM-DC inh | Spn MK inh | PMK inhibit | Autofluor 339 | Abs 340nm
Cc1ccc(CN(C)CCc2ccccn2)cc1 | 20.0% | i | 56.0* | 3.0 | 1.11 | 1.06
CCOC(=O)C1CCCN(C(=O)c2cc3c(=O)n4cccc(C)c4nc3n2C)C1 (centres undefined) | 2.0% | x | 3.0 | 12.0 | 3.35* | 1.02
CCC(=O)Nc1ccc(C(=O)c2ccccc2)cc1 | 2.0% | i | 0.0 | 5.0 | 1.09 | 1.04
CCOc1ccccc1Oc1c(C)oc2c(CN3CCN(C)CC3)c(O)ccc2c1=O | 12.0% | x | 9.0 | 14.0 | 3.93* | 1.12
O=C(COc1ccccc1Cl)NCCCN1CCOCC1 | 2.0% | i | 0.0 | 18.0 | 1.03 | 1
CCCCN(CC)CCNC(=O)c1cc2c(=O)n(C)c3ccccc3c2n1C | 9.0% | x | 8.0 | 9.0 | 2.06* | 1.06
COC(=O)c1cc(OC)c(OC)c(OC)c1N | 7.0% | i | 11.0 | 4.0 | 2.3* | 1.06
CCOC(=O)N1CCN(c2c(N3CCOCC3)c(=O)c2=O)CC1 | 7.0% | i | 18.0 | 3.0 | 1.04 | 1.03
CC(C)OC(=O)c1c2nc3ccccc3nc2n2c1[nH]c(=O)c1ccccc12 | 3.0% | x | 1.0 | 5.0 | 2.28* | 1.01
COc1ccccc1OCC(=O)NC1CCCCCC1 | 5.0% | i | 6.0 | 8.0 | 1.1 | 1.01
CCOc1ccc(Nc2oc(-c3cccs3)nc2C#N)cc1 | 2.0% | x | 3.0 | 0.0 | 3.04* | 1.15
COc1ccc(C2C3=C(CC(C)(C)CC3=O)Nc3c2c(=O)[nH]c(=O)n3Cc2ccccc2)cc1 (centres undefined) | 6.0% | i | 6.0 | 12.0 | 1.45 | 1.05
COc1ccc(N2C(=O)C(CC(=O)Nc3ccccc3)N(Cc3ccc4c(c3)OCO4)C2=O)cc1 (centres undefined) | 3.0% | i | 4.0 | 5.0 | 1.12 | 0.96
CCOC(=O)C1=C(C)N(C)C(C)=C(C(=O)OCC)C1c1ccncc1 | 3.0% | i | 8.0 | 1.0 | 1.12 | 1.07
CCOC(=O)C1CCN(S(=O)(=O)C(F)(F)c2nc3ccccc3s2)CC1 | 6.0% | i | 8.0 | 0.0 | 0.84 | 1.05
CC(=O)c1sc2nc(-c3cccs3)cc(C(F)(F)F)c2c1N | 9.0% | i | 11.0 | 12.0 | 1.66 | 1.06
Cc1cccn2c(=O)c3cc(C#N)c(=O)n(-c4c(C)n(C)n(-c5ccccc5)c4=O)c3nc12 | 4.0% | i | 6.0 | 5.0 | 1.12 | 1.06
CCS(=O)(=O)NCCc1csc(C)n1 | 28.0% | i | 77.0* | 8.0 | 1.08 | 1
COc1ccc2c(C(F)(F)F)cc(=O)oc2c1C | 2.0% | x | 11.0 | 3.0 | 2.93* | 1.04
CCOC(=O)CNC(=O)c1cnn2cccnc12 | 13.0% | i | 17.0 | 4.0 | 2.27* | 1.07
COc1ccc(-c2ccc(-c3noc(-c4ccc(OC)c(OC)c4)n3)c(OC)n2)cc1 | 15.0% | x | 14.0 | 15.0 | 3.87* | 1.11
Cc1cc(NC(=O)c2ccccc2-c2ccccc2C(=O)O)no1 | 9.0% | i | 1.0 | 20.0 | 1.07 | 1.04
CC1CCc2c(sc(NC(=O)c3noc4c3CCCC4)c2C(N)=O)C1 (centres undefined) | 3.0% | x | 6.0 | 0.0 | 4.8* | 1.06
COc1ccc(C(=O)Nc2ccc(N3CCN(c4ccc(OC)cc4)CC3)c(C#N)c2)cc1 | 11.0% | x | 7.0 | 14.0 | 5.12* | 1.03
C=CCn1c(NCc2ccc3c(c2)OCO3)nc2ccccc21 | 6.0% | i | 0.0 | 17.0 | 1.07 | 1.01
SMILES | NADH coupling | Spn DPM-DC inh | Spn MK inh | PMK inhibit | Autofluor 339 | Abs 340nm
CCCNC(=O)N1CCN(c2ncccn2)CC1 | 5.0% | i | 12.0 | 4.0 | 1.11 | 1.04
CCn1c2ccccc2c2cc(C3C(C#N)=C(C)NC(C)=C3C#N)ccc21 | 6.0% | x | 5.0 | 7.0 | 4.75* | 1.04
O=C(Nc1ccccc1)c1ccc2nc(-c3ccco3)c(-c3ccco3)nc2c1 | 10.0% | i | 16.0 | 4.0 | 2.56* | 1.05
COc1cccc2c(=O)c3c(cnn3C)n(C)c12 | 1.0% | x | 0.0 | 0.0 | 2.51* | 1
COC(=O)c1[nH]c2cccc(OC)c2c1NC(=O)CCN1CCN(c2ccccc2F)CC1 | 13.0% | i | 11.0 | 14.0 | 3.15* | 1.04
Cc1cc(-n2c(=O)c(C#N)cc3c(=O)n4cccc(C)c4nc32)no1 | 4.0% | x | 7.0 | 0.0 | 4.02* | 1.03
Cc1ccc(-c2nnc(-c3ccc(Br)cc3)o2)o1 | 2.0% | x | 6.0 | 6.0 | 3.4* | 1
COc1ccccc1-c1cc(C(=O)NC(C)C)no1 | 4.0% | i | 2.0 | 11.0 | 1.24 | 1
COc1cccc(OCC(=O)Nc2c(C(=O)Nc3ccc(OC)cc3OC)oc3ccccc23)c1 | 7.0% | x | 0.0 | 13.0 | 5.04* | 1.1
Cc1cc(NC(=O)CSc2ncn(-c3ccccc3)n2)no1 | 8.0% | i | 5.0 | 18.0 | 1.05 | 0.97
COc1cc(C(=O)NCC(c2cccnc2)N2CCN(C)CC2)cc(OC)c1OC (centres undefined) | 7.0% | i | 6.0 | 16.0 | 1.08 | 0.99
CCN(CC)c1ccc2cc(-c3nc4ccccc4n3C)c(=O)oc2c1 | 5.0% | x | 5.0 | 4.0 | 2.13* | 1.05
CN(CCc1ccccn1)Cc1ccc(Cl)cc1 | 20.0% | i | 59.0* | 0.0 | 1.15 | 1.04
CCc1nnc(NC(=O)CSc2nnc(Cc3cccn3C)n2CCOC)s1 | 5.0% | i | 4.0 | 10.0 | 1.06 | 1.04
Clc1c(-c2nnc3n2CCC3)sc2ccccc12 | 36.0% | + | 8.0 | 3.0 | 1.26 | 1.29
CCC(C)NCC(=O)Nc1ccc(-c2nc3cc(NC(=O)CNC(C)CC)ccc3o2)cc1 (centres undefined) | 11.0% | x | 8.0 | 13.0 | 3.72* | 1.16
O=C(O)c1ccc2cc[nH]c2c1 | 8.0% | i | 9.0 | 10.0 | 1.15 | 1
O=C(C1CCCN(S(=O)(=O)c2ccccc2)C1)N1CCCc2ccccc21 (centres undefined) | 3.0% | i | 7.0 | 3.0 | 1.07 | 1.01
COc1ccc(Oc2coc3c(CN(C)C)c(O)ccc3c2=O)cc1 | 14.0% | x | 9.0 | 19.0 | 2.26* | 1.16
COC(=O)c1ccc(S(=O)(=O)N2CCCC2)o1 | 5.0% | i | 15.0 | 0.0 | 1.04 | 1.01
Cc1cc(NS(=O)(=O)c2ccc(NC(=O)CCCOc3ccccc3)cc2)no1 | 6.0% | i | 0.0 | 17.0 | 1.14 | 1
COc1cc(NC(=O)c2ccccc2Cl)c(OC)cc1NC(=O)CN1CCOCC1 | 4.0% | i | 6.0 | 5.0 | 1.05 | 1
COc1ccc(NC(=O)c2oc3cc(C)c(C)cc3c2C)c(OC)c1 | 4.0% | x | 4.0 | 4.0 | 3.83* | 1.1
CC(C)CCn1cnc2c(c1=O)c1nc3ccccc3nc1n2Cc1ccc2c(c1)OCO2 | 2.0% | x | 2.0 | 2.0 | 3.59* | 1.05
CN(c1ccc(O)cc1)c1nc(-c2ccccc2)cs1 | 1.0% | i | 2.0 | 0.0 | 1.05 | 1.01
